These results are taken from PubChem BioAssay (NCI).

Each structure is given as a SMILES string. About 79,000 compounds went through this panel and 15% of them were active in at least one assay; those are over-represented in the sample as a whole. A number with no mark means an inactive call. Calls of active or inactive are those of the source. No stated cut-off is given here; in the data, active means growth inhibition above about 70%; inactive means the rest.

A short description of assay [1]: NCI Yeast Anticancer Drug Screen. Data for the rad50 strain (AID 155).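 Further: 0% = growth of vehicle-only cultures of the same strain.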 As to conditions: S. cerevisiae rad50 strain growth inhibition, active compounds read high. The method, boiled down: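 Genetically altered yeast (DNA repair pathway); compound treatment; growth inhibition vs vehicle ctrl.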
Assay [2] can be described thus: NCI Yeast Anticancer Drug Screen. Data for the mec2-1 strain (AID 157). As to conditions: S. cerevisiae mec2-1 strain, active compounds read high. The method, boiled down:
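Using mec2-1 yeast: add compound, measure growth, express inhibition versus vehicle-treated cultures.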

Assay [3] is described as follows: NCI Yeast Anticancer Drug Screen. Data for the sgs1 mgt1 strain (AID 161).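 Further: 0% = growth of cultures given vehicle only.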 As to conditions: S. cerevisiae sgs1 mgt1 strain, active compounds read high. Put shortly: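 Compounds are added to genetically altered yeast, and growth is compared with cultures given vehicle alone to give percent inhibition.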
Assay [4] can be described thus: NCI Yeast Anticancer Drug Screen. Data for the cln2 rad14 strain (AID 165).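 Further: 0% = growth equal to vehicle treated cultures.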 As to conditions: S. cerevisiae cln2 rad14 strain, active compounds read high. Put shortly:
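Yeast strain cln2 rad14, bearing defects in cell cycle control and DNA repair, serves as the test system; values reflect growth inhibition compared with vehicle.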

Assay [5] can be described thus: NCI Yeast Anticancer Drug Screen. Data for the bub3 strain (AID 167). As to conditions: S. cerevisiae bub3 mutant strain, active compounds read high. The method, boiled down: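 Yeast carrying a defined mutation is treated with each compound, and growth is compared with that of vehicle-exposed cells to give inhibition.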
The nature of assay [6]: NCI Yeast Anticancer Drug Screen. Data for the mlh1 rad18 strain (AID 175). As to conditions: S. cerevisiae mlh1 rad18 strain growth inhibition, active compounds read high. Put shortly: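 Steps: expose repair-defective yeast to compound; measure growth; express inhibition against vehicle-treated controls.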
Setting [7] is: at 5.0 µM (retest, dose inferred, filed as 0.5).
The mark [8] stands for this setting: at 50.0 µM (retest, dose inferred, filed as 5.0).

For `CC(C)c1oc(=O)cc2c1C(O)C1OC(=O)C3(C)C(O)C4OC4C2(C)C13` (stereo not given), the growth inhibition in assay [1] (setting [7]) was 8%; in assay [1] (setting [8]) it was 65%; in assay [1] (at 50.0 µM) it was 31.9%; in assay [2] (setting [7]), 10%; in assay [2] (setting [8]), 81% (active); in assay [2] (at 50.0 µM), -10.8%. For the same compound, the growth inhibition in assay [3] (setting [7]) was 10%; in assay [3] (setting [8]), 72% (active); in assay [3] (at 50.0 µM) it was 25.1%; in assay [4] (setting [7]), 19%; in assay [4] (setting [8]), 71% (active); in assay [4] (at 50.0 µM) it was 15.9%. Also, the growth inhibition was 2% in assay [5] (setting [7]); 76% (active) in assay [5] (setting [8]); 17.4% in assay [5] (at 50.0 µM); 11% in assay [6] (setting [7]); 86% (active) in assay [6] (setting [8]); 18.4% in assay [6] (at 50.0 µM).
On to `C[CH2][Pb]([CH2]C)([CH2]C)[O]C(C)=O`, for which the growth inhibition in assay [1] (setting [7]) is 33%; in assay [1] (setting [8]), 48%; in assay [1] (at 50.0 µM), 84.8% (active); in assay [2] (setting [7]), 43%; in assay [2] (setting [8]) it was 40%; in assay [2] (at 50.0 µM) it was 76% (active). In addition, the growth inhibition was 11% in assay [3] (setting [7]); 98% (active) in assay [3] (setting [8]); 86.8% (active) in assay [3] (at 50.0 µM); 29% in assay [4] (setting [7]); 96% (active) in assay [4] (setting [8]); 52.7% in assay [4] (at 50.0 µM). Besides, the growth inhibition was 26% in assay [5] (setting [7]); 97% (active) in assay [5] (setting [8]); 82.4% (active) in assay [5] (at 50.0 µM); 35% in assay [6] (setting [7]); 59% in assay [6] (setting [8]); 77.1% (active) in assay [6] (at 50.0 µM).
In the case of `[C-]#[O+].[C-]#[O+].[C-]#[O+].[C-]#[O+].[Mo].c1cnc2c(c1)ccc1cccnc12`, the growth inhibition in assay [1] (setting [7]) is -2%; in assay [1] (setting [8]), 0%; in assay [1] (at 50.0 µM), 81% (active); in assay [2] (setting [7]), -8%; in assay [2] (setting [8]), -6%; in assay [2] (at 50.0 µM) it was 60.4%. Besides, the growth inhibition in assay [3] (setting [7]) was -6%; in assay [3] (setting [8]), -2%; in assay [3] (at 50.0 µM) it was 71.4% (active); in assay [4] (setting [7]), -5%; in assay [4] (setting [8]) it was -17%; in assay [4] (at 50.0 µM) it was 39.6%. Besides, the growth inhibition in assay [5] (setting [7]) was -1%; in assay [5] (setting [8]) it was 6%; in assay [5] (at 50.0 µM) it was 79.1% (active); in assay [6] (setting [7]), -4%; in assay [6] (setting [8]) it was -8%; in assay [6] (at 50.0 µM), 81.9% (active).
As to `Cc1cc2c(cc1O)C(C)(C)CCC2(C)C`, the growth inhibition was 8% in assay [1] (setting [7]); 70% (active) in assay [1] (setting [8]); -6.9% in assay [1] (at 50.0 µM); -1% in assay [2] (setting [7]); 77% (active) in assay [2] (setting [8]); 97.2% (active) in assay [2] (at 50.0 µM). Besides, the growth inhibition in assay [3] (setting [7]) was 1%; in assay [3] (setting [8]) it was 78% (active); in assay [3] (at 50.0 µM) it was 47.9%; in assay [4] (setting [7]) it was 9%; in assay [4] (setting [8]), 90% (active); in assay [4] (at 50.0 µM), 52.8%. The growth inhibition in assay [5] (setting [7]) is 0%; in assay [5] (setting [8]), 83% (active); in assay [5] (at 50.0 µM) it was 96.8% (active); in assay [6] (setting [7]), -2%; in assay [6] (setting [8]), 62%; in assay [6] (at 50.0 µM), 97.3% (active).
Consider `O=C1[O][Hg][c]2c1cccc2[N+](=O)[O-]`, for which the growth inhibition in assay [1] (setting [7]) is 99% (active); in assay [1] (setting [8]) it was 99% (active); in assay [1] (at 50.0 µM), 99.2% (active); in assay [2] (setting [7]) it was 100% (active); in assay [2] (setting [8]), 100% (active); in assay [2] (at 50.0 µM) it was 99.2% (active). The growth inhibition is 100% (active) in assay [3] (setting [7]); 100% (active) in assay [3] (setting [8]); 99.4% (active) in assay [3] (at 50.0 µM); 52% in assay [4] (setting [7]); 98% (active) in assay [4] (setting [8]); 97.6% (active) in assay [4] (at 50.0 µM). For the same compound, the growth inhibition in assay [5] (setting [7]) is 100% (active); in assay [5] (setting [8]) it was 100% (active); in assay [5] (at 50.0 µM) it was 99.4% (active); in assay [6] (setting [7]), 100% (active); in assay [6] (setting [8]), 99% (active); in assay [6] (at 50.0 µM), 99.2% (active).
Turning to `Nc1nc(N)c(-c2ccc(Cl)c(Cl)c2)c(COc2cccc(CNS(=O)(=O)c3ccc(S(=O)(=O)F)cc3)c2)n1`, the growth inhibition in assay [1] (setting [7]) was 3%; in assay [1] (setting [8]), 57%; in assay [1] (at 50.0 µM), 51.1%; in assay [2] (setting [7]) it was -3%; in assay [2] (setting [8]), 86% (active); in assay [2] (at 50.0 µM), 49.5%. Further, the growth inhibition in assay [3] (setting [7]) was -2%; in assay [3] (setting [8]), 65%; in assay [3] (at 50.0 µM), 58%; in assay [4] (setting [7]), -4%; in assay [4] (setting [8]), 40%; in assay [4] (at 50.0 µM), 54.8%. For the same compound, the growth inhibition in assay [5] (setting [7]) was -3%; in assay [5] (setting [8]), 68%; in assay [5] (at 50.0 µM) it was 48.8%; in assay [6] (setting [7]), 4%; in assay [6] (setting [8]), 80% (active); in assay [6] (at 50.0 µM), 47%.
Take `C[C@@H]1C[C@H]2CC[C@H](O2)[C@H](C)C(=O)O[C@@H](C)C[C@@H]2CC[C@@H](O2)[C@@H](C)C(=O)O[C@H](C)C[C@H]2CC[C@H](O2)[C@H](C)C(=O)O[C@@H](C)C[C@@H]2CC[C@@H](O2)[C@@H](C)C(=O)O1`: the growth inhibition was 64% in assay [1] (setting [7]); 94% (active) in assay [1] (setting [8]); 84.3% (active) in assay [1] (at 50.0 µM); 78% (active) in assay [2] (setting [7]); 97% (active) in assay [2] (setting [8]); 88% (active) in assay [2] (at 50.0 µM). Also, the growth inhibition in assay [3] (setting [7]) was 88% (active); in assay [3] (setting [8]), 95% (active); in assay [3] (at 50.0 µM), 87.8% (active); in assay [4] (setting [7]), 55%; in assay [4] (setting [8]) it was 83% (active); in assay [4] (at 50.0 µM), 81.6% (active). Besides, the growth inhibition was 62% in assay [5] (setting [7]); 89% (active) in assay [5] (setting [8]); 84.3% (active) in assay [5] (at 50.0 µM); 76% (active) in assay [6] (setting [7]); 96% (active) in assay [6] (setting [8]); 82.3% (active) in assay [6] (at 50.0 µM).
Regarding `CC(=O)O[C@H]1CC[C@@]2(C)C(=CC[C@@H]3[C@@H]2CC[C@]2(C)C(=O)[C@@H](CN4CC4)C[C@@H]32)C1`, the growth inhibition in assay [1] (setting [7]) was 2%; in assay [1] (setting [8]), 97% (active); in assay [1] (at 50.0 µM), 59.7%; in assay [2] (setting [7]), 7%; in assay [2] (setting [8]), 99% (active); in assay [2] (at 50.0 µM), 54%. In addition, the growth inhibition is 22% in assay [3] (setting [7]); 99% (active) in assay [3] (setting [8]); 68.5% in assay [3] (at 50.0 µM); 5% in assay [4] (setting [7]); 75% (active) in assay [4] (setting [8]); 62.6% in assay [4] (at 50.0 µM). Besides, the growth inhibition in assay [5] (setting [7]) was 6%; in assay [5] (setting [8]), 97% (active); in assay [5] (at 50.0 µM), 39%; in assay [6] (setting [7]), 4%; in assay [6] (setting [8]), 98% (active); in assay [6] (at 50.0 µM), 62%.
Turning to `C/C1=C\[C@H](C)C[C@H](C)OC(=O)C[C@H](c2ccc(O)cc2)NC(=O)[C@@H](Cc2c(Br)[nH]c3ccccc23)N(C)C(=O)[C@H](C)NC(=O)[C@@H](C)C1`, the growth inhibition is 67% in assay [1] (setting [7]); 98% (active) in assay [1] (setting [8]); 84.8% (active) in assay [1] (at 50.0 µM); 88% (active) in assay [2] (setting [7]); 99% (active) in assay [2] (setting [8]); 81.3% (active) in assay [2] (at 50.0 µM). The growth inhibition was 98% (active) in assay [3] (setting [7]); 99% (active) in assay [3] (setting [8]); 88.7% (active) in assay [3] (at 50.0 µM); 97% (active) in assay [4] (setting [7]); 99% (active) in assay [4] (setting [8]); 81.5% (active) in assay [4] (at 50.0 µM). Moreover, the growth inhibition is 99% (active) in assay [5] (setting [7]); 99% (active) in assay [5] (setting [8]); 77.1% (active) in assay [5] (at 50.0 µM); 82% (active) in assay [6] (setting [7]); 98% (active) in assay [6] (setting [8]); 80% (active) in assay [6] (at 50.0 µM).
As to `N=C(N)c1ccc(NN=Nc2cccc3c2Oc2ccccc2O3)cc1`, the growth inhibition is 48% in assay [1] (setting [7]); 89% (active) in assay [1] (setting [8]); 80% (active) in assay [1] (at 50.0 µM); 20% in assay [2] (setting [7]); 84% (active) in assay [2] (setting [8]); 78.1% (active) in assay [2] (at 50.0 µM). Further, the growth inhibition in assay [3] (setting [7]) was 32%; in assay [3] (setting [8]), 90% (active); in assay [3] (at 50.0 µM), 74.6% (active); in assay [4] (setting [7]), 14%; in assay [4] (setting [8]), 69%; in assay [4] (at 50.0 µM), 71% (active). Besides, the growth inhibition was 10% in assay [5] (setting [7]); 80% (active) in assay [5] (setting [8]); 83.5% (active) in assay [5] (at 50.0 µM); 17% in assay [6] (setting [7]); 83% (active) in assay [6] (setting [8]); 70.2% (active) in assay [6] (at 50.0 µM).
